Laboratory results as given in ChEMBL document CHEMBL4888484, “Replenishing the malaria drug discovery pipeline: Screening and hit evaluation of the MMV Hit Generation Library 1 (HGL1) against asexual blood stage Plasmodium falciparum ,using a nano luciferase reporter read-out” (2022).
Hit rate of the full screen: of about 150,000 compounds, about 540 (0.36%) showed an effect of 50% or more. Shown is part of a subset that was picked to be rich in strong results.

These compounds were tested on Plasmodium falciparum (assay: Primary screen in NF54 nanoGlo assay, in single point, at 2uM, 72h; a lower Z score goes with more inhibition). Details: timepoint 72 hour.
Type: functional, Erythrocyte

Row | Compound | % Inhibition | Z score
1 | COc1ccc(OC)c([C@H]2N(Cc3ccc(F)cc3)CCCN2Cc2ccccc2Cl)c1 | -3% | 0.37
2 | O=C(Nc1ccc(Cc2ccc(NC(=O)c3ccc(Br)cc3)c(O)c2)cc1O)c1ccc(Br)cc1 | 60% | -1
3 | Cc1ccccc1-n1c(=O)c2sccc2n(CC(=O)Nc2ccc(N(C)C)cc2)c1=O | 2% | -0.2
4 | CC1CC(C)CN(C(=O)c2ccc3c(=O)n4c(nc3c2)CCCC4)C1 (stereo unspecified) | -3% | 0.52
5 | COCCNC(=O)c1coc(CN2C(=O)COc3ccc(C(=O)COc4ccccc4)cc32)n1 | -6% | 0.84
6 | O=C(NCCc1ccc(Cl)cc1)c1ccc(Cn2c(=O)[nH]c3ccccc3c2=O)cc1 | -9% | 1.68
7 | Cc1ccc2nc(-c3cnoc3C)cn2c1 | 0% | 0.04
8 | Cc1n(CC(=O)c2ccccc2)c2ccccc2[n+]1CC(=O)c1ccccc1 | 59% | -12.26
9 | CC(C)c1ccc(CCCNS(N)(=O)=O)cc1 | 7% | -0.97
10 | O=C(CN1C(=O)N[C@]2(CCc3cc(Cl)ccc32)C1=O)c1ccc2c(c1)OCO2 | 0% | -0.01
11 | Cc1cc(N(C)C)ccc1NC(=O)CCN1C(=O)c2ccccc2N2C(=O)CC[C@]12C | 2% | -0.43
12 | CC(C)(C)c1nc(CNc2ccc(S(=O)(=O)CCO)cc2)no1 | 52% | 1.4
13 | O=C(c1cnnn1-c1cccc(F)c1)N1CCCC12CCC2 | -1% | 0.15
14 | Cn1c(CN2CCN(c3ccnc4ccccc34)CC2)cc(=O)n(C)c1=O | 17% | -2.24
15 | O=C(NC1=NN2C(=NC(c3ccccc3)=C[C@H]2c2ccc(F)cc2)N1)c1ccccc1 | -11% | 1.69
16 | CCc1ccc(C2=C[C@@H](c3cccc(OC)c3)n3ncc(C(=O)Nc4ccc(C)cc4)c3N2)cc1 | 60% | -5.98
17 | Cc1ccc(CNC(=O)[C@]2(C)Cn3nc(C)cc3C(=O)N2c2ccc3c(c2)OCCO3)cc1 | -1% | 0.18
18 | CN(C)c1ccc([C@@H](CNC(=O)c2cccc(F)c2)c2c[nH]c3ccccc23)cc1 | 2% | -0.26
19 | O=C(C[C@H](n1cccn1)C(F)(F)F)N1CCN(C2CC2)c2ccc(Cl)cc21 | -2% | 0.26
20 | Cc1cc(C)cc(NC(=O)c2c(C)sc3ncnc(N4CCCC4)c23)c1 | -2% | 0.31
21 | O=C(Cn1cnnn1)NCc1ccc2c(c1)CCC2 | -44% | 5.16

Row | Compound | % Inhibition | Z score
22 | C[C@H](Nc1nc(N(C)C)nc2ccccc12)c1ccccc1 | -5% | 0.67
23 | CNC(=O)[C@@H]1C[C@@H](Nc2ccnc(OC)c2C#N)CN1Cc1ccccn1 | 2% | -0.32
24 | Cc1ccc2c(NC(=O)NCC3(CO)CCC3)cccc2n1 | -9% | 1.22
25 | Cc1nn(-c2ccc(Cl)cc2)cc1-c1noc(C(=O)NC2CCC(C)CC2)n1 (stereo unspecified) | -10% | 1.19
26 | Cc1cc(O)nc2ccc(NC(=O)c3cccc(F)c3)cc12 | 5% | -0.52
27 | Cc1nn(C2CCCC2)c2nc(-c3cccs3)[nH]c12 | -10% | 1.39
28 | Cc1ccc(S(=O)(=O)c2c(N)n(-c3ccc4c(c3)OCCO4)c3nc4ccccc4nc23)cc1 | 6% | -0.5
29 | CCC1=Nc2ccccc2N=C(NC(=O)CN2CCN(C)CC2)[C@H]1c1ccccc1 | -6% | 0.93
30 | N#Cc1nc(C2CC2)oc1N1CCN(C(=O)CCc2ccco2)CC1 | -7% | 1.41
31 | CC(C)CC[C@@]1(C2CC2)NC(=O)N(Cc2ccc(C#N)cn2)C1=O | -14% | 2.83
32 | O=C(c1cccc(-c2noc(C3CCC3)n2)c1)N1CCN(c2ccccc2)CC1 | -3% | 0.4
33 | Cc1nn(C)c(Cl)c1-c1nc2c([nH]1)c(C)nn2C1CCCCC1 | 1% | -0.09
34 | O=C(N[C@@H]1CN(Cc2ccccn2)CCC[C@H]1O)c1ccc(OCc2ccccc2)cc1 | 59% | -6.9
35 | CC(C)Nc1nc2nonc2n2nnnc12 | 31% | -3.95
36 | COCCCN(Cc1ccc(C(O)(c2ccc(OC)cc2)c2ccc(OC)cc2)o1)Cc1ccccc1OC | 3% | -0.38
37 | O=C(Cc1ccc(N(Cc2cccc(F)c2)C(=O)C2CCCC2)cc1)NCCN1CCCCC1 | 59% | -9.89
38 | O=C(Nc1cccc(S(=O)(=O)NC2=NCCC2)c1)c1cc(Cl)c2c(c1)OCCCO2 | -11% | 1.51
39 | Cc1ccc(C)c(N/C(=N\OCc2ccc(Cl)cc2)c2nonc2N)c1 | -1% | 0.28
40 | COc1ccc(-n2c(-c3sc(Nc4ccc(Cl)cc4)nc3C)nc3ccccc3c2=O)cc1 | -3% | 0.38
41 | COc1cc(Cl)c(C)cc1NC(=O)c1cnn[nH]1 | -17% | 3.31
42 | COc1ccc([C@@H](CC(=O)NCc2ccc(F)cc2)c2c[nH]c3ccccc23)c(OC)c1 | 3% | -0.42

Row | Compound | % Inhibition | Z score
43 | CN1CCN(S(=O)(=O)N2CCN(Cc3cccn3C)CC2)CC1 | 7% | -0.7
44 | Cc1ccc2c(c1)CCCN2C(=O)c1ccoc1 | 4% | -0.72
45 | O=S(=O)(CCC1Cc2ccccc2C1)N1CCC[C@@](O)(C(F)(F)F)CC1 | 34% | -3.86
46 | CCNC(=O)O[C@@H]1CC[C@]2(C)C(CC[C@@H](O)[C@H]2CC(=O)NCc2cccs2)[C@]1(C)CO (stereo partly specified) | -4% | 0.6
47 | CN(C)c1ccccc1NC(=O)Cn1ccc(=O)[nH]c1=O | -5% | 0.92
48 | Cc1ccc([C@H]2C=NN(c3ccc(Br)cc3)C2=O)cc1 | 76% | -2.14
49 | Cc1ccc(-c2cn[nH]c2[C@H]2CCCN(C(=O)C(C)(C)O)C2)cc1 | -14% | 2.64
50 | Clc1ccc(COc2ccc(Cl)cc2CNCCCn2ccnc2)c(Cl)c1 | 94% | -11.1
51 | CC(CC1OCC(C[N+]2(Cc3ccccc3)CCCCC2)O1)CC(C)(C)C (stereo unspecified) | 60% | -5.21
52 | Cc1c([C@H](C)NCc2cncnc2)oc2ccccc12 | -15% | 1.68
53 | Cc1ccc(S(=O)(=O)Nc2cc3nc4ccccc4nc3n2CCc2ccccc2)cc1 | 100% | -10.64
54 | Fc1cc(Br)cnc1CN1CCC[C@H]1c1ncn[nH]1 | 19% | -2.4
55 | CN(C)c1ccc(NC(=O)C2(N(Cc3ccccc3)C(=O)Cn3nnc4ccccc43)CCCCC2)cc1 | 51% | 0.77
56 | CCOC(=O)N1CCCC[C@H](NC2CCN(c3ccc(F)c(F)c3)CC2)C1 | 4% | -0.83
57 | OCC1(CN2CCCC2)CCN(Cc2ccc(Cl)cc2)CC1 | 2% | -0.36
58 | C[N+]12CCCCC1C(OC(=O)C1(c3ccccc3)CCCC1)CCC2 (stereo unspecified) | 63% | -6.6
59 | CCOC(=O)c1nccc(C#N)c1Cl | 40% | -5.19
60 | OC1CCCCC1N1CCc2sccc2C1 (stereo unspecified) | -21% | 2.66
61 | Cc1nc(CNc2ccc(S(=O)(=O)CCO)cc2)cs1 | -22% | 4.06
62 | CCC(=O)Nc1ccc(Oc2c(C)c(C(=O)O)nn2-c2ccccc2CC)c(S(=O)(=O)NCC(C)C)c1 | 97% | -9.77
63 | CC(C)(C)c1ncc(-c2cc(F)cc3cccnc23)[nH]1 | -16% | 1.82
